Measured values as given in the supplement of paper PMC7595190.
Values without a mark were called inactive.

Experiments:
Test in all cases: CellTox Green cytotoxicity fluorescence relative to DMSO vehicle (fold of vehicle RFU); higher = more cell death (loss of membrane integrity), active = 2 or more
CMK = system: CMK
How it was run: (§1)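 Three cell lines, MV4-11, CMK and Kasumi-1, were seeded at 4.0 × 10^4 cells per well into 96-well black optical-bottom plates containing CellTox Green reagent from the start. Compounds from the Selleckchem apoptosis library were diluted in DMSO, added one at a time at final 0.01, 0.1 or 1 µM with 0.1% DMSO as vehicle, and incubated at 37 °C in 5% CO2. Readings at 24, 48 and 72 h used excitation at 485 nm and emission at 520 nm. Values give cytotoxicity, taken as loss of membrane integrity, as fluorescence in fold of the DMSO vehicle.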

Kasumi-1 = system: Kasumi-1
How it was run: as §1

MV4-11 = system: MV4-11
How it was run: as §1

Compound | CellTox Green cytotoxicity fluorescence (CMK; 0.01 µM, 24 h) | CellTox Green cytotoxicity fluorescence (CMK; 0.01 µM, 48 h) | CellTox Green cytotoxicity fluorescence (CMK; 0.01 µM, 72 h) | CellTox Green cytotoxicity fluorescence (CMK; 0.1 µM, 24 h) | CellTox Green cytotoxicity fluorescence (CMK; 0.1 µM, 48 h) | CellTox Green cytotoxicity fluorescence (CMK; 0.1 µM, 72 h) | CellTox Green cytotoxicity fluorescence (CMK; 1 µM, 24 h) | CellTox Green cytotoxicity fluorescence (CMK; 1 µM, 48 h) | CellTox Green cytotoxicity fluorescence (CMK; 1 µM, 72 h) | CellTox Green cytotoxicity fluorescence (Kasumi-1; 0.01 µM, 24 h) | CellTox Green cytotoxicity fluorescence (Kasumi-1; 0.01 µM, 48 h) | CellTox Green cytotoxicity fluorescence (Kasumi-1; 0.01 µM, 72 h) | CellTox Green cytotoxicity fluorescence (Kasumi-1; 0.1 µM, 24 h) | CellTox Green cytotoxicity fluorescence (Kasumi-1; 0.1 µM, 48 h) | CellTox Green cytotoxicity fluorescence (Kasumi-1; 0.1 µM, 72 h) | CellTox Green cytotoxicity fluorescence (Kasumi-1; 1 µM, 24 h) | CellTox Green cytotoxicity fluorescence (Kasumi-1; 1 µM, 48 h) | CellTox Green cytotoxicity fluorescence (Kasumi-1; 1 µM, 72 h) | CellTox Green cytotoxicity fluorescence (MV4-11; 0.01 µM, 24 h) | CellTox Green cytotoxicity fluorescence (MV4-11; 0.01 µM, 48 h) | CellTox Green cytotoxicity fluorescence (MV4-11; 0.01 µM, 72 h) | CellTox Green cytotoxicity fluorescence (MV4-11; 0.1 µM, 24 h) | CellTox Green cytotoxicity fluorescence (MV4-11; 0.1 µM, 48 h) | CellTox Green cytotoxicity fluorescence (MV4-11; 0.1 µM, 72 h) | CellTox Green cytotoxicity fluorescence (MV4-11; 1 µM, 24 h) | CellTox Green cytotoxicity fluorescence (MV4-11; 1 µM, 48 h) | CellTox Green cytotoxicity fluorescence (MV4-11; 1 µM, 72 h)
CC[C@H](NC(=O)[C@H](C)NC)C(=O)N1C[C@@H](O)C[C@H]1Cc1c(-c2[nH]c3cc(F)ccc3c2C[C@@H]2C[C@H](O)CN2C(=O)[C@H](CC)NC(=O)[C@H](C)NC)[nH]c2cc(F)ccc12 [Birinapant] | 0.985 | 0.974 | 0.988 | 0.998 | 0.996 | 1 | 0.983 | 1.03 | 0.952 | 0.993 | 1.03 | 1.05 | 1.02 | 1.1 | 1.2 | 1.04 | 1.26 | 1.5 | 0.987 | 0.989 | 1 | 0.988 | 1.04 | 1.08 | 1.03 | 1.2 | 1.32
CCOC(=O)c1[nH]c2cc(Cl)ccc2c1C(C(=O)NC(C)(C)C)N(C=O)Cc1ccc(Cl)cc1 (stereo not given) | 0.996 | 0.985 | 1 | 0.958 | 0.958 | 0.962 | 0.96 | 0.971 | 0.87 | 1.06 | 1.01 | 1 | 0.989 | 0.982 | 1 | 0.977 | 0.971 | 0.97 | 0.983 | 0.965 | 0.957 | 0.989 | 0.983 | 0.985 | 0.954 | 0.993 | 1.02
CC(=NNC(=S)N1CCC1)c1ccccn1 | 0.934 | 0.962 | 1.02 | 0.922 | 1.29 | 1.42 | 1.04 | 1.42 | 1.4 | 1.01 | 1.03 | 1.19 | 0.971 | 1.18 | 1.6 | 1.02 | 1.25 | 1.49 | 0.984 | 1.31 | 2.11 (active) | 0.983 | 1.53 | 2.27 (active) | 1.02 | 1.38 | 1.68
CCO[C@@H]1OC(=O)C[C@@H]1NC(=O)[C@@H]1CCCN1C(=O)[C@@H](NC(=O)c1ccc(N)c(Cl)c1)C(C)(C)C | 0.989 | 0.988 | 1 | 0.971 | 0.981 | 0.995 | 0.96 | 0.975 | 1.03 | 0.954 | 0.953 | 0.948 | 0.98 | 0.961 | 0.948 | 0.997 | 1.02 | 1.03 | 0.972 | 0.981 | 0.987 | 0.995 | 0.989 | 0.996 | 1 | 1 | 1.01
O=C1C(=O)N(Cc2ccc(Cl)c(Cl)c2)c2ccccc21 [Apoptosis Activator 2] | 1.01 | 1.02 | 1.01 | 1.03 | 1.04 | 1.02 | 0.981 | 1.01 | 0.986 | 0.997 | 1 | 1.01 | 1 | 0.985 | 0.971 | 1.02 | 1.04 | 1.04 | 0.971 | 0.978 | 0.98 | 1.02 | 1.03 | 1.02 | 1.02 | 1.13 | 1.13
